Results as given in the supplement of paper PMC6555819.

Experiments:
Test in all cases: PBM binding z-score (relative to random genomic background probes); higher = stronger binding; sequences stand for … in GC…GCGATTGACAGCGTAGAATGAAGG
[1] = tested on: FXR:RXRa (NR concentration 270 nM, RXRa partner concentration 90 nM)
Method in brief: (§1)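 Ligand-free nuclear receptor dimers were bound for 1 h to custom Agilent 4×180K protein-binding microarrays. Detection used antibodies against each partner (one per run). Binding z-scores rest on regression-normalized fluorescence, with random background probes as the reference.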

[2] = tested on: LXRa:RXRa (NR concentration 270 nM, RXRa partner concentration 90 nM)
Method in brief: as §1

[3] = tested on: LXRa homodimer (NR concentration 270 nM)
Method in brief: as §1

[4] = tested on: LXRb:RXRa (NR concentration 270 nM, RXRa partner concentration 90 nM)
Method in brief: as §1

[5] = tested on: LXRb homodimer (NR concentration 270 nM)
Method in brief: as §1

[6] = tested on: PPARa:RXRa (NR concentration 270 nM, RXRa partner concentration 90 nM)
Method in brief: as §1

[7] = tested on: PPARg:RXRa 270nM:90nM, anti-RXR (NR concentration 270 nM, RXRa partner concentration 90 nM)
Method in brief: as §1

[8] = tested on: PPARg:RXRa 30nM:10nM, anti-RXR (NR concentration 30 nM, RXRa partner concentration 10 nM)
Method in brief: as §1

[9] = tested on: PPARg:RXRa 90nM:30nM, anti-RXR (NR concentration 90 nM, RXRa partner concentration 30 nM)
Method in brief: as §1

[10] = tested on: PPARg:RXRa DBDmut IVT, anti-RXR (DBD mutation: RXRa K156A/R161A, NR concentration 270 nM, RXRa partner concentration 90 nM)
Method in brief: as §1

[11] = tested on: PPARg:RXRa IVT, anti-PPARg (NR concentration 270 nM, RXRa partner concentration 90 nM)
Method in brief: as §1

[12] = tested on: PPARg DBDmut:RXRa IVT, anti-PPARg (DBD mutation: PPARg1 K132A/R137A, NR concentration 270 nM, RXRa partner concentration 90 nM)
Method in brief: as §1

[13] = tested on: PPARg DBDmut IVT, anti-PPARg (DBD mutation: PPARg1 K132A/R137A, NR concentration 270 nM)
Method in brief: as §1

[14] = tested on: PPARg homodimer (NR concentration 180 nM)
Method in brief: as §1

[15] = tested on: PXR:RXRa (NR concentration 270 nM, RXRa partner concentration 90 nM)
Method in brief: as §1

[16] = tested on: PXR homodimer (NR concentration 270 nM)
Method in brief: as §1

[17] = tested on: RARa:RXR (NR concentration 270 nM, RXRa partner concentration 90 nM)
Method in brief: as §1

[18] = tested on: RARa homodimer (NR concentration 270 nM)
Method in brief: as §1

[19] = tested on: RARb:RXRa (NR concentration 270 nM, RXRa partner concentration 90 nM)
Method in brief: as §1

[20] = tested on: PPARg:RXRa (NR concentration 180 nM, RXRa partner concentration 90 nM)
Method in brief: as §1

Sequence | PBM binding z-score [1] | PBM binding z-score [2] | PBM binding z-score [3] | PBM binding z-score [4] | PBM binding z-score [5] | PBM binding z-score [6] | PBM binding z-score [7] | PBM binding z-score [8] | PBM binding z-score [9] | PBM binding z-score [10] | PBM binding z-score [11] | PBM binding z-score [12] | PBM binding z-score [13] | PBM binding z-score [14] | PBM binding z-score [15] | PBM binding z-score [16] | PBM binding z-score [17] | PBM binding z-score [18] | PBM binding z-score [19] | PBM binding z-score [20]
CGCACTAGGTCATTGACAGGACAGTGAATAGTAA | 4.64 | 3.31 | 0.73 | 2.31 | 0.424 | 4.38 | 5.96 | 3.36 | 5.26 | 8.05 | 8.26 | 3.67 | 3.71 | 2.42 | 1.82 | 0.54 | 2.55 | 0.834 | 3.81 | 
CAAACTAGGTCACGAAAGGTCAAAGTTGAATGAC | 7.31 | 8.11 | 8.31 | 7.43 | 2.68 | 6.6 | 8.55 | 7.45 | 8.74 | 8.71 | 9.01 | 2.54 | 2 | 4.96 | 6.9 | 3.33 | 7.79 | 4.38 | 5.45 | 
CGTCCAAGGTCAGAGAGGTCAGTGACTGCCGAGT | 6.33 | 5.11 | 3.23 | 4.11 | 0.108 | 4.74 | 4.2 | 1 | 2.64 | 3.1 | 3.54 | -0.0571 | -1.2 | 5.16 | 6.06 | 11.3 | 5.75 | 2.55 | 5.28 | 
CCTACTGGGCCAAGCTCATTGATCAGTCAAAGCA | -0.645 | -0.823 | -0.557 | -0.699 | -1.01 | 0.0972 | 0.223 | -0.794 | -0.165 | 4.44 | 2.91 | -0.901 | -1.44 | -0.727 | -0.626 | -0.809 | -0.399 | -1.2 | -0.112 | 
TCTGCTAGGTCAACGATGGTCAGCGAATCTGCTA | 3.19 | 2.8 | -0.293 | 1.24 | -0.382 |  | 3.03 | 1.79 | 2.4 | 4.02 | 4.01 | 0.33 | -0.3 | 0.458 | 1.44 | -0.999 | 2.26 | -0.808 | 4.11 | 2.51
AGAATGAGGTTAACAAAGATCAGGGAAACGCTTG | 2.66 | 5.37 | 0.105 | 2.63 | -0.171 |  | 2.59 | 1.09 | 1.88 | 3.76 | 3.12 | 0.964 | 0.512 | 0.76 | 1.72 | 0.159 | 2.07 | 1.01 | 2.01 | 2.62
TGAATGAGGTTTAAGATCAGGGAACGTGGCGTCG | -0.267 | -0.0856 | -0.566 | -0.625 | -0.285 |  | 1.49 | 0.74 | 1.15 | -0.249 | 0.242 | 0.0033 | -0.732 | -0.165 | -0.2 | -0.311 | -0.216 | -0.194 | 0.0151 | 0.663
ATCGAAGGGTCGAAGGTGAGTATACCCACCCGAA | 1.3 | 1.26 | -0.26 | 1.21 | -0.316 |  | 3.11 | 1.08 | 2.47 | -0.959 | 1.2 | 0.357 | -0.0817 | 0.676 | 1.64 | -0.184 | 2.48 | -0.374 | 2.15 | 2.73
CCTTACGGGTCTCTCCAGGTTATAGCATCGGAGT | 0.0576 | 2.63 | 0.136 | 0.0193 | -0.526 |  | -0.225 | -0.385 | -0.47 | 0.165 | 0.161 | -0.412 | -0.96 | 0.354 | 0.294 | -0.138 | 0.923 | 0.0233 | 0.15 | -0.0815
AATTCAGGGTCACTAGGCCAGAGTAGGTACGAAT | 6.96 | 6.2 | 1.95 | 4.99 | 1.68 |  | 7.59 | 4.55 | 6.76 | 4.91 | 6.4 | 5.15 | 2.77 | 4.18 | 4.19 | 0.429 | 5.62 | 1.32 | 4.89 | 9.15
CCTAGTAGGTTATGGGGCATTCAGGCAACGGTGA | 0.561 | 0.515 | -0.0293 | 0.689 | -0.176 |  | 5.67 | 4.4 | 6.07 | 4.52 | 5.34 | 0.403 | -0.728 | 1.28 | 0.0613 | 0.02 | 0.431 | 0.456 | 1.13 | 5.47
ACCAGCAGGCCAAGGGTCACTCAAGATTAGTCCG | 2.48 | 2.71 | -0.066 | 2.55 | -0.909 |  | 6.19 | 4.57 | 5.83 | -0.293 | 2.57 | -0.621 | -0.244 | 2.32 | 2.95 | -0.192 | 3.93 | 0.0192 | 3.37 | 6.25
CCTTACGGGTCAGTGACAGGTTATAGCATTTGGA | 4.29 | 3.37 | 0.351 | 2.96 | -0.126 |  | 2.4 | 0.815 | 1.86 | 1.83 | 1.86 | 0.385 | 0.16 | 1.97 | 2.36 | 0.241 | 3.19 | 0.476 | 3.5 | 1.94
ATATGTAGGTTCCATCCGGGTCATTCAGGCTATG | 1.31 | 1.3 | 0.192 | 1.88 | 0.514 |  | 2.26 | 0.557 | 1.74 | 4.13 | 4.29 | 1.99 | 1.93 | 2.32 | 3.14 | 2.22 | 2.86 | 0.215 | 1.43 | 2.33
